Records with an inconclusive call do not appear. The source made the active and inactive calls. The call rests on the fitted dose curve; in most records, active means well fitted curve in the direction sought with a large enough effect; inconclusive means small, poorly fitted or top-dose-only effect, or another doubt; inactive means no such curve, though single readings can be large; an effect the other way counts as inactive or inconclusive.
How the values were obtained:
[1] = biological target: Rap guanine nucleotide exchange factor 3 (Homo sapiens) (UniProt O95398); test: Confirmatory qHTS for antagonist of cAMP-regulated guanine nucleotide exchange factor 3 (EPAC1) (AID 1645880); further: nearly all actives have a fitted effect of over 55% in size; further: potency means the concentration at half of the fitted maximal effect
Chain of Rap guanine nucleotide exchange factor 3 (Homo sapiens) (O95398 whole entry, looked up): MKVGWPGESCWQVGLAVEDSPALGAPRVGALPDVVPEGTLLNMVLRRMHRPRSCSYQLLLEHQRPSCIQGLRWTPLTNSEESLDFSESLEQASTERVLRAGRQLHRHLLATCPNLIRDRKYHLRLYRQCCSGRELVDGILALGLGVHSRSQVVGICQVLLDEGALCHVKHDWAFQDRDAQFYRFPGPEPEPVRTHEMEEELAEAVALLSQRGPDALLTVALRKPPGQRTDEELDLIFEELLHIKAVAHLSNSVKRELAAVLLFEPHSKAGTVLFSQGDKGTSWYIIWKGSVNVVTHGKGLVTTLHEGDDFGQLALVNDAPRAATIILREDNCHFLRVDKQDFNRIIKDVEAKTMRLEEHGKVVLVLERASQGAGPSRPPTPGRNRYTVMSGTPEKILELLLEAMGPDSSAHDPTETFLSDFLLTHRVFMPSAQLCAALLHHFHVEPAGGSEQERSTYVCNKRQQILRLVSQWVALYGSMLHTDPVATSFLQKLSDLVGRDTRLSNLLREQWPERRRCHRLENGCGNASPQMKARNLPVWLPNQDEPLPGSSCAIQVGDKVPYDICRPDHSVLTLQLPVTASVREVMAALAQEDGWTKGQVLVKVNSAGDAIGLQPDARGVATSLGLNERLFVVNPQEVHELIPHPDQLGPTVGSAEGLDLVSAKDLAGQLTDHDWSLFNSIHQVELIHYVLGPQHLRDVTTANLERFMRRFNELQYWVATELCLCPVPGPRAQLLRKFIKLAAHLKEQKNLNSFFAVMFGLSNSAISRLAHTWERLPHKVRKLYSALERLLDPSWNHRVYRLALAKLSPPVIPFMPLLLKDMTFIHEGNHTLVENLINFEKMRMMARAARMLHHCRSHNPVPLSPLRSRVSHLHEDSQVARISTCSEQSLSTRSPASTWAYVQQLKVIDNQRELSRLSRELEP
Summary of the method: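 Nucleotide exchange uses 100 nM EPAC1, 250 nM RAP1B-BODIPY-GDP and 50 uM GDP, with compounds in a concentration-titration series. After 5 min at room temperature, fluorescence (480 nm ex/540 nm em) is read every 5 min for 30 min. Data are normalized to control ATA and DMSO.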

[2] = biological target: Rap guanine nucleotide exchange factor 3 (Homo sapiens) (UniProt O95398); test: Confirmatory qHTS for agonist of cAMP-regulated guanine nucleotide exchange factor 3 (EPAC1) (AID 1645881); further: nearly all actives have a fitted effect of over 75% in size; further: potency means the concentration at half of the fitted maximal effect;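 on activation: EPAC1 catalysed release of BODIPY-GDP from Rap1B seen as fluorescence loss; 100% = effect of cAMP agonist control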
[3] = biological target: Rap guanine nucleotide exchange factor 4 (Homo sapiens) (UniProt Q8WZA2); test: Confirmatory qHTS for agonist of cAMP-regulated guanine nucleotide exchange factor 4 (EPAC2) (AID 1645884);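 further: nucleotide exchange releases bodipy-GDP from Rap1 and this lowers its fluorescence; nearly all actives have a fitted effect of over 65% in size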; further: potency means the concentration at half of the fitted maximal effect; on activation: on the % scale 0 is the no-effect control and ±100 the full control effect
Chain of Rap guanine nucleotide exchange factor 4 (Homo sapiens) (Q8WZA2 whole entry, looked up): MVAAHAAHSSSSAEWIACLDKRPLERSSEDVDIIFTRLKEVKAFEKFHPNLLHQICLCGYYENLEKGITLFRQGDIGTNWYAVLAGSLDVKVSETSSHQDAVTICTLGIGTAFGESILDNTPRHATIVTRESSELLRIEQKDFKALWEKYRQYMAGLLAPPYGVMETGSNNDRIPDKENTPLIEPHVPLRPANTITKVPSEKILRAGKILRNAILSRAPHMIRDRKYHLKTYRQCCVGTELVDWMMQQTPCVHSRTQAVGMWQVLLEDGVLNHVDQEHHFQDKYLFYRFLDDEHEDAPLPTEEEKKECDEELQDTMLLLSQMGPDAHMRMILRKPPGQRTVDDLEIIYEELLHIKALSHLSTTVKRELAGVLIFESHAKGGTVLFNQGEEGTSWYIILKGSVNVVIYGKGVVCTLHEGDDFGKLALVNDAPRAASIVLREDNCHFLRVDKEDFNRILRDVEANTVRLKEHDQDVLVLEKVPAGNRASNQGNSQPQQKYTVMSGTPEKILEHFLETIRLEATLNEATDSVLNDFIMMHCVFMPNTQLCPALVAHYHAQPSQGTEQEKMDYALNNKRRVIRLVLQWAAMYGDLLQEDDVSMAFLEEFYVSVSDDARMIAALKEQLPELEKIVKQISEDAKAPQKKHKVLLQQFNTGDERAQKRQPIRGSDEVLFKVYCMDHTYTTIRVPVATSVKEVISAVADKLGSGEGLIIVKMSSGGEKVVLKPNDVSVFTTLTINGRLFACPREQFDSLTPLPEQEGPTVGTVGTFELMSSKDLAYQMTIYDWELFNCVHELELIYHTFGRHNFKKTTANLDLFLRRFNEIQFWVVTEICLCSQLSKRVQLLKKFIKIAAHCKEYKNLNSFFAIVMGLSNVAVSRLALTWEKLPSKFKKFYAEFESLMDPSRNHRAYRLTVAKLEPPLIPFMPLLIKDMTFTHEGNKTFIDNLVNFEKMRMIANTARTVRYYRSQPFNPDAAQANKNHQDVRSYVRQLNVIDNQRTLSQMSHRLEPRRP

[4] = biological target: Rap guanine nucleotide exchange factor 4 (Homo sapiens) (UniProt Q8WZA2); test: Confirmatory qHTS for antagonist of cAMP-regulated guanine nucleotide exchange factor 4 (EPAC2) (AID 1645885); further: nearly all actives have a fitted effect of over 25% in size; further: potency means the concentration at half of the fitted maximal effect; on activity change, negative = inhibition: on the % scale 0 is the no-effect control and ±100 the full control effect
[5] = biological target: Rap guanine nucleotide exchange factor 3 (Homo sapiens) (UniProt O95398); test: Counterscreen qHTS for antagonist of cAMP-regulated guanine nucleotide exchange factor 3 (EPAC1) (AID 1645888);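 further: fluorescence loss as bound BODIPY-GDP is released from Rap1B; % of control where 0% means no effect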
Summary of the method: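 Rap1B-BODIPY-GDP 250 nM + GDP 50 uM; cpds 7-pt, final 9.74 nM–152 uM (activator mode) or from 7.32 nM upwards (inhibitor mode); RT; FI 480/540 nm at 5 and 30 min, then ± cAMP, reread.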

NS(=O)(=O)c1ccc(Nc2nc3ccccc3nc2NS(=O)(=O)c2cccc([N+](=O)[O-])c2)cc1
active: Potency [1] 75.7 µM
inactive: Potency [2] | Potency [3] | Potency [4] | Potency [5]

O=C(OCC(=O)N1CCN(S(=O)(=O)c2ccc(Cl)cc2)CC1)c1cccc(OC(F)F)c1
inactive: Potency [1] | Potency [2] | activation [3] 0.331% [at 17.1 µM, percent relative to cAMP agonist control] | Potency [4] | activity change, negative = inhibition [5] -17.2% [at 30.8 µM]

Cc1nn(-c2ccccc2)c(N2CCCC2)c1/C=C1\N=C(c2ccc(OC(C)C)cc2)OC1=O
inactive: Potency [1] | Potency [2] | Potency [3] | Potency [4] | Potency [5]

COC(=O)c1ccc2nc(-c3ccc(C)cc3)c(Cc3ccc(C)cc3)n2c1
active: Potency [4] 37.9 µM
inactive: Potency [1] | Potency [2] | Potency [3] | Potency [5]

Cc1ccc(C)n1-c1c(C(=O)NCCC(C)C)sc2ncccc12
inactive: Potency [1] | Potency [2] | Potency [3] | Potency [4] | Potency [5]

OCc1cccc(-c2cnc3c(Nc4cccc(OC(F)(F)C(F)F)c4)nccn23)c1
inactive: Potency [1] | Potency [2] | activation [3] -0.754% [at 17.1 µM, percent relative to cAMP agonist control] | Potency [4] | activity change, negative = inhibition [5] 9.1% [at 30.8 µM]

Cc1ccccc1C(=O)NCC(=O)N1CCN(c2ccccn2)CC1
inactive: Potency [1] | Potency [2] | activation [3] 9.91% [at 17.1 µM, percent relative to cAMP agonist control] | Potency [4] | activity change, negative = inhibition [5] -4.53% [at 30.8 µM]

COc1ccc(OC)c(Nc2nc3ccccc3nc2-n2nc(C)cc2C)c1
inactive: Potency [1] | Potency [2] | Potency [3] | Potency [4] | Potency [5]

Cc1[nH]n(-c2ccccc2)c(=O)c1C(c1cccc([N+](=O)[O-])c1O)c1c(C)[nH]n(-c2ccccc2)c1=O
active: Potency [1] 44.7 µM
inactive: Potency [2] | activation [3] 0.393% [at 17.1 µM, percent relative to cAMP agonist control] | Potency [4] | activity change, negative = inhibition [5] 23.8% [at 30.8 µM]

c1ccc(CN(Cc2ccccc2)c2c3c(nc4ncnn24)CCC3)cc1
inactive: Potency [1] | Potency [2] | Potency [3] | Potency [4] | Potency [5]

Cc1ccc(S(=O)(=O)N2[C@@H](c3ccc(Br)cc3)C(C(=O)O)=CC[C@H]2c2ccc(Cl)c(Cl)c2)cc1
inactive: Potency [2] | Potency [3] | Potency [5]
active: Potency [1] 67.5 µM | Potency [4] 33.8 µM

COC(=O)c1ccc2nc(-c3ccccc3)c(Cc3ccc(C)cc3)n2c1
inactive: Potency [1] | Potency [2] | Potency [3] | Potency [4] | Potency [5]

CCN(CC)CCn1c2c(c(SCC(=O)Nc3nc4ccccc4s3)nc1=O)CCCC2
inactive: Potency [1] | Potency [2] | Potency [3] | Potency [4] | Potency [5]

CCc1ccc(S(=O)(=O)/N=C2\C=C(NS(=O)(=O)c3ccccc3)C(=O)c3ccccc32)cc1
active: Potency [1] 19 µM
inactive: Potency [2] | Potency [3] | Potency [4] | Potency [5]

CCc1ccc(S(=O)(=O)/N=C2\C=C(Nc3cccc(C(=O)O)c3)C(=O)c3ccccc32)cc1
inactive: Potency [2] | Potency [3] | Potency [5]
active: Potency [1] 37.9 µM | Potency [4] 0.379 µM

CCOC(=O)C(C)n1cnc2c(nnn2-c2cccc(Cl)c2)c1=O (stereo not given)
inactive: Potency [1] | Potency [2] | activation [3] 0% [at 17.1 µM, percent relative to cAMP agonist control] | Potency [4] | activity change, negative = inhibition [5] -28.5% [at 30.8 µM]

CC(C)O/C(=N\S(=O)(=O)c1ccc(Cl)cc1)c1ccccc1
inactive: Potency [1] | Potency [2] | Potency [3] | Potency [5]
active: Potency [4] 16.9 µM

CC(C)[C@H](NC(=O)NCCc1ccc(F)cc1)C(=O)O
inactive: Potency [1] | Potency [2] | activation [3] 8.32% [at 17.1 µM, percent relative to cAMP agonist control] | Potency [4] | activity change, negative = inhibition [5] -8.58% [at 30.8 µM]

CSCc1cc(N(C)c2ccccc2)nc(-c2ccccc2)n1
inactive: Potency [1] | Potency [2] | Potency [3] | Potency [5]
active: Potency [4] 6.01 µM

Cc1cc(-c2ccc(Br)s2)nc(-n2cccc2)n1
inactive: Potency [1] | Potency [2] | Potency [3] | Potency [4] | Potency [5]

COc1ccc(NC(=O)COc2ccccc2C#N)c(S(=O)(=O)N2CCCCC2)c1
inactive: Potency [1] | Potency [2] | Potency [3] | Potency [4] | Potency [5]

NC(=O)COC(=O)/C=C/c1ccc2ccccc2n1
inactive: Potency [1] | Potency [2] | Potency [3] | Potency [4] | Potency [5]

COc1ccc(N(Cc2cccs2)C(=O)c2ccco2)cc1
inactive: Potency [1] | Potency [2] | Potency [3] | outcome [4] inactive [at 12.7 µM] | Potency [5]

O=C(NCC(c1ccco1)N1CCN(c2ccccc2F)CC1)c1cccs1 (stereo not given)
inactive: Potency [1] | Potency [2] | activation [3] 5.11% [at 17.1 µM, percent relative to cAMP agonist control] | Potency [4] | activity change, negative = inhibition [5] 6.53% [at 30.8 µM]

COc1cc2cnc(-c3ccccc3)c(C(=O)c3ccc(F)cc3)c2cc1OC
inactive: Potency [1] | Potency [2] | activation [3] 4.26% [at 17.1 µM, percent relative to cAMP agonist control] | Potency [4] | activity change, negative = inhibition [5] -6.2% [at 30.8 µM]

COc1cc(/C=N/NC(=O)c2ccccn2)ccc1OC(=O)c1ccc(Br)cc1
inactive: Potency [1] | Potency [2] | Potency [3] | Potency [4] | Potency [5]

COc1ccc(C(=O)N(Cc2ccccc2)c2cccc(C)c2)c(OC)c1OC
inactive: Potency [1] | Potency [2] | Potency [3] | Potency [4] | Potency [5]

CC(CCc1ccccc1)NC(=O)C1CCN(C(=O)c2sccc2-n2cccc2)CC1 (stereo not given)
inactive: Potency [1] | Potency [2] | Potency [3] | Potency [4] | Potency [5]

O=C(CCN1C(=O)S/C(=C\c2ccccc2)C1=O)Nc1ccc(S(=O)(=O)Nc2nccs2)cc1
inactive: Potency [2] | activation [3] 1.67% [at 17.1 µM, percent relative to cAMP agonist control] | Potency [4] | activity change, negative = inhibition [5] -0.356% [at 30.8 µM]
active: Potency [1] 39.8 µM

C(=C\c1ccccc1)/CN1CCN(C(c2cc3ccccc3o2)c2nnnn2C2CCCC2)CC1 (stereo not given)
inactive: Potency [1] | Potency [2] | activation [3] 0% [at 17.1 µM, percent relative to cAMP agonist control] | Potency [4] | activity change, negative = inhibition [5] 19.5% [at 30.8 µM]

CCOCCCn1c(SCC(=O)Nc2cccc(OC)c2)nc2ccccc2c1=O
inactive: Potency [1] | Potency [2] | Potency [3] | Potency [4] | Potency [5]

COc1cc(C)cc(C(=O)C=Cc2ccccc2)c1O
inactive: Potency [1] | Potency [2] | activation [3] 3.76% [at 17.1 µM, percent relative to cAMP agonist control] | Potency [4] | activity change, negative = inhibition [5] 12.7% [at 30.8 µM]

CCOC(=O)Cc1nn(Cc2ccccc2)c(=O)c2ccccc12
inactive: Potency [1] | Potency [2] | Potency [3] | Potency [4] | Potency [5]

COc1ccc(N2CCN(C(c3ccccc3F)c3sc4nc(-c5ccco5)nn4c3O)CC2)cc1 (stereo not given)
inactive: Potency [1] | Potency [2] | Potency [3] | Potency [4] | Potency [5]

Cc1ccc(-n2c(SCC(=O)N/N=C/c3ccccc3C(=O)O)nnc2-c2ccc(Cl)cc2)cc1
inactive: Potency [1] | Potency [2] | Potency [3] | Potency [4] | Potency [5]

COC(CNC(=O)c1ccc2c3c(onc13)-c1ccccc1C2=O)OC
active: Potency [2] 50.1 µM | Potency [3] 100 µM
inactive: Potency [1] | Potency [4] | Potency [5]

Cc1ccc([C@H]2C(C(=O)O)=CC[C@@H](c3ccc(Cl)c(Cl)c3)N2S(=O)(=O)c2ccc(C)cc2)cc1
inactive: Potency [2] | activation [3] 12.8% [at 17.1 µM, percent relative to cAMP agonist control] | Potency [4] | activity change, negative = inhibition [5] -5.89% [at 30.8 µM]
active: Potency [1] 56.2 µM

C(=N\N1CCN(C(c2ccccc2)c2ccccc2)CC1)/c1ccc2c(c1)OCO2
active: Potency [4] 84.9 µM
inactive: Potency [1] | Potency [2] | Potency [3] | Potency [5]

O=C(Nc1cccc(C(F)(F)F)c1)c1cccc(NS(=O)(=O)c2ccc(O)c(C(=O)O)c2)c1
inactive: Potency [2] | Potency [3] | Potency [4] | Potency [5]
active: Potency [1] 60.1 µM

COC(=O)c1cc2oc(C)cc2n1Cc1ccccc1Cl
inactive: Potency [1] | Potency [2] | Potency [3] | Potency [4] | Potency [5]

CC(C)(CNC(=O)Cc1ccc(NS(=O)(=O)c2cccc(C(F)(F)F)c2)cc1)N1CCOCC1
inactive: Potency [1] | Potency [2] | activation [3] 1.17% [at 17.1 µM, percent relative to cAMP agonist control] | Potency [4] | activity change, negative = inhibition [5] 10.3% [at 30.8 µM]

COc1cccc(OC)c1OC(=O)/C=C/c1ccc(C)o1
inactive: Potency [1] | Potency [2] | activation [3] -0.917% [at 17.1 µM, percent relative to cAMP agonist control] | Potency [4] | activity change, negative = inhibition [5] -18.3% [at 30.8 µM]

O=C(O)c1ccc(NC2=C/C(=N/S(=O)(=O)c3cccs3)c3ccccc3C2=O)cc1
active: Potency [1] 60.1 µM
inactive: Potency [2] | Potency [3] | Potency [4] | Potency [5]

O=C1OC(c2ccccc2)/C(=C(/O)c2ccccc2)C1=O (stereo not given)
inactive: Potency [1] | Potency [2] | activation [3] 9.85% [at 17.1 µM, percent relative to cAMP agonist control] | Potency [4] | activity change, negative = inhibition [5] -5.63% [at 30.8 µM]

N#Cc1c(/N=C/c2ccco2)sc2c1CCC2
inactive: Potency [1] | Potency [2] | activation [3] 2.45% [at 17.1 µM, percent relative to cAMP agonist control] | Potency [4] | activity change, negative = inhibition [5] 0.743% [at 30.8 µM]

O=c1[nH]c([N+](=O)[O-])nn1C(c1ccccc1)c1ccccc1
inactive: Potency [1] | Potency [2] | Potency [3] | Potency [5]
active: Potency [4] 26.9 µM

CCN(CC(=O)Nc1c(F)cccc1F)C(=O)CCc1nc2sc3c(c2c(=O)[nH]1)CCCC3
active: Potency [1] 75.7 µM
inactive: Potency [2] | Potency [3] | Potency [4] | Potency [5]
